# Source: PubChem BioAssay (EPA / NIEHS)
# The source made the active and inactive calls. Rule for the calls: active = hit-call score of the fitted dose curve at least 0.9, where 1 is the maximum; inactive = score below 0.9.
# Read-out: growth arrest and DNA damage 45 (GADD45B), GADD45B (gene 4616)
# Assay: LTEA_HepaRG_GADD45B: Life Technologies and Expression Analysis (LTEA) Assay for growth arrest and DNA damage 45 (GADD45B) using HepaRG (AID 2283461)
# Conditions: mRNA level, 48 h; actives raise or lower the signal
# Experimental: LTEA_HepaRG is a cell based, multiplexed-readout assay that uses HepaRG, a human liver cell line, with measurements taken at 48 hours after chemical dosing on a 96-well plate.LTEA_HepaRG_GADD45B is one of 102 assay component(s) measured in the LTEA HepaRG cell culture assay. It is a marker of Cell proliferation, survival, death.Data from the assay component LTEA_HepaRG_GADD45B was analyzed into 1 endpoint. This assay endpoint, LTEA_HepaRG_GADD45B, was analyzed with bidirectional fitting relative to DMSO as the negative control and baseline of activity. Using a type of inducible reporter, measures of mRNA induction for gain or loss-of-signal activity can be used to understand regulation of transcription factor activity. To generalize the intended target to other relatable targets, this assay endpoint is annotated to the mutagenicity response intended target family, where the subfamily is Cell proliferation, survival, death.
# A total of 1060 chemcials from the ToxCast library were tested in eight-point concentration-response experiments. Cell culture and cytotoxicity assays were conducted at Thermo Fisher Scientific's Custom Services facility (Madison, WI). A single lot of human HepaRG cells (Thermo Fisher Scientific, Frederick, MD) was used for the cell culture experiments. 96-well format collagen type I coated plates of human HepaRG cells were prepared using established methods. Briefly, cryopreserved HepaRG cells were thawed, plated at a density of approximately 100,000 cells/well in HepaRG Thaw, Plate, and General Purpose media (HPRG770, Thermo Fisher Scientific), and incubated for 48 hours. 0.5% DMSO was selected as vehicle control to balance the requisite need of DMSO in HepaRG cultures to maintain differentiation (for example, baseline metabolism, proportions of hepatocytes vs. cholangiocytes), while enabling further hepatic receptor pathway activation (for example, PXR and CAR) in response to chemical exposure. 48 hours after plating, the culture medium was replaced with HepaRG Serum-Free Incudtion Media. Cells were exposed to each test chemical in duplicate and maintained in CO2 incubators for another 48 hours. Chemical plates were thawed to room temperature and 200x concentrations of treatment groups were prepared. 8-point conentration-reponse curves were made with the highest exposure at 100 uM, followed by half-log dilutions, all in 0.5% DMSO. Each test plate contained variouse controls, induction positive controls (1mM phenobarbital), cytotoxicity positive controls ([…] aflatoxin B1), vehicle controls (0.5% DMSO), and total lysis controls (0.5% DMSO). Cell morphology images were taken using an Essen IncuCyte FLR automated microscope, with six 96-well plates imaged in about 24 minutes. Images were captured and exported and JPEG files. Spent culture media was transfered to black-well plates for the LDH assay, and remaining media was sorted at -80 C for later use. Cells were treated with RLT buffer and frozen until shipped for gene expression analysis. Total RNA was isolated from the cell suspension in 75 uL of Buffer RLT (Qiagen, Germantown, MD 20874) by Quintiles/Expression Analysis (Durham, NC) using a custom isolation procedure. Total RNA from each plate well was transferred to a preamplification plate. Fluidigm's 96.96 Dynamic ArrayTM (Fluidigm, Amsterdam, the Netherlands) technology was used for gene expression analyses by quantitative reverse transcription polymerase chain reaction (qRT-PCR, performed by Quintiles/Expression Analysis, Durham, NC)89. Standard TaqManTM Assays (Applied Biosystems/ThermoFisher Scientific, Foster City, CA) were used to assess the expression of 93 genes selected based on their selectivity and sensitivity to important hepatic receptors known to be modulated by environmental chemicals; importance in human hepatocyte functionality; and hepatotoxicity. […]
SMILES,outcome,AC50
CNC(=O)ON=C(SC)C(=O)N(C)C,inactive,
CCOP(=S)(OCC)OC(Cl)C(Cl)(Cl)Cl (stereo not given),inactive,
CCOP(=O)(NC(C)C)Oc1ccc(SC)c(C)c1 (stereo not given),inactive,
CCc1cccc(C)c1N(C(=O)CCl)C(C)COC (stereo not given),inactive,
CCOP(=S)(OCC)Oc1cc(C)nc(C(C)C)n1,inactive,
CCOP(=S)(OCC)SCCSCC,inactive,
CC(C)[C@H](C(=O)O[C@H](C#N)c1cccc(Oc2ccccc2)c1)c1ccc(Cl)cc1,inactive,
COc1cc(OC)nc(Sc2cccc(Cl)c2C(=O)O)n1,inactive,
O=[N+]([O-])c1cc(C(F)(F)F)c(Cl)c([N+](=O)[O-])c1Nc1ncc(C(F)(F)F)cc1Cl,inactive,
COP(=O)(OC)C(O)C(Cl)(Cl)Cl (stereo not given),inactive,
CCOP(=S)(OCC)Oc1ccc([N+](=O)[O-])cc1,inactive,
C#CCC1=C(C)C(OC(=O)C2C(C=C(C)C)C2(C)C)CC1=O (stereo not given),inactive,
FC(F)C(F)(F)OCC(Cn1cncn1)c1ccc(Cl)cc1Cl (stereo not given),inactive,
N#CSCSC#N,,50 µM (active)
CN1COCN(Cc2cnc(Cl)s2)C1=N[N+](=O)[O-],inactive,
CCCOCC(=Nc1ccc(Cl)cc1C(F)(F)F)n1ccnc1,,92 µM (active)
CCC(=NOC/C=C/Cl)C1=C(O)CC(C2CCOCC2)CC1=O (stereo not given),inactive,
COP(=O)(OC)SCn1c(=O)oc2cc(Cl)cnc21,inactive,
CN(C)C(=O)Nc1cccc(C(F)(F)F)c1,inactive,
CCc1cnc(C2=NC(C)(C(C)C)C(=O)N2)c(C(=O)O)c1 (stereo not given),inactive,

SMILES,outcome,AC50
CN(C)NC(=O)CCC(=O)O,inactive,
C[Si](Cn1cncn1)(c1ccc(F)cc1)c1ccc(F)cc1,inactive,
Cc1cc(C2CC2)nc(Nc2ccccc2)n1,inactive,
CCOC(=O)CC(SP(=O)(OC)OC)C(=O)OCC (stereo not given),inactive,
CC[C@H](C)[C@H]1O[C@]2(C=C[C@@H]1C)C[C@@H]1C[C@@H](C/C=C(\C)[C@@H](O[C@H]3C[C@H](OC)[C@@H](O[C@H]4C[C@H](OC)[C@@H](NC)[C@H](C)O4)[C@H](C)O3)[C@@H](C)/C=C/C=C3\CO[C@@H]4[C@H](O)C(C)=C[C@@H](C(=O)O1)[C@]34O)O2,,50 µM (active)
CSc1nc(NC(C)C)nc(NC(C)C)n1,inactive,
Nc1nc(N)nc(NC2CC2)n1,inactive,
C=C(C)[C@H]1Cc2c(ccc3c2O[C@@H]2COc4cc(OC)c(OC)cc4[C@@H]2C3=O)O1,,16.5 µM (active)
CSc1nnc(C(C)(C)C)c(=O)n1N,inactive,
Nc1c(Cl)cc([N+](=O)[O-])cc1Cl,,11.9 µM (active)
O=c1ccc(=O)[nH][nH]1,inactive,
CCNc1nc(Cl)nc(NC(C)(C)C#N)n1,inactive,
COc1cccc(C(=O)NN(C(=O)c2cc(C)cc(C)c2)C(C)(C)C)c1C,inactive,
Cc1ccn2nc(S(=O)(=O)Nc3c(F)cccc3F)nc2n1,inactive,
C#CC(C)(C)NC(=O)c1cc(Cl)cc(Cl)c1,inactive,
CC(COc1ccc(Oc2ccccc2)cc1)Oc1ccccn1 (stereo not given),inactive,
CCCCSP(=O)(SCCCC)SCCCC,inactive,
CCOP(=S)(Oc1cnc(C(C)(C)C)nc1)OC(C)C (stereo not given),inactive,
COc1ccc(C(=CC(=O)N2CCOCC2)c2ccc(Cl)cc2)cc1OC,inactive,
CC1=NNC(=O)N(/N=C/c2cccnc2)C1,inactive,
